Structures are written as SMILES. About 83,000 compounds went through this panel and 20% of them were active in at least one assay; those are over-represented in the sample as a whole.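 Plates (96-well) were seeded with cells, treated with compound at one concentration, and incubated for 48 hours before percent growth was determined.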 A number with no mark means an inactive call. The source made the active and inactive calls. The calls were made as follows: active = growth percent below 10; inactive = the rest.

For the first test, the system named is SK-MEL-5 melanoma. In words: NCI-60 one-dose screen, 48 h (100 = growth as untreated, 0 = no growth, -100 = all killed). The note with it: 10 µM.
With `Cc1cc(C)c(N)c(S(=O)(=O)O)c1`, the growth is 98.7%.

Consider `CC1CCC(C(=O)O)N1` (stereo not drawn), for which the growth is 102%.

`S=c1sc2ccccc2n1CN1CCCCC1`: the growth is 104%.

Turning to `CCCCC/C=N/Nc1nc(C)cc(=O)[nH]1`, the growth is 104%.

Take `CCOC(=O)C(O)C(O)C(=O)OCC` (stereo not drawn): the growth was 97.5%.

With `CC(=O)NCc1cc(C)c(C)cc1C`, the growth was 104%.

Turning to `CCN=c1cc2sc3cc(NCC)c(C)cc3nc-2cc1C`, the growth was -56.9% (active).

For the compound `COc1cc(-c2ccc(NC(=O)NC3CC3)c(OC)c2)ccc1NC(=O)NC1CC1`, the growth was 47.6%.

Consider `O=C(NC1CCCCC1)OCc1c(COC(=O)NC2CCCCC2)c(-c2ccc(Cl)c(Cl)c2)n2c1CCC2`, for which the growth was 41.6%.

As for `COC(=O)c1ccccc1Br`, the growth was 107%.

As for `COS(=O)(=O)c1ccc(Br)cc1`, the growth is 104%.

With `COc1cc(C(=O)NC(=S)Nc2ccc3ccccc3c2)cc(OC)c1OC`, the growth was 55.5%.

Take `CC(=O)OCC(=O)[C@@]1(O)CC[C@H]2[C@@H]3CC[C@@H]4C[C@H](O)CC[C@]4(C)[C@H]3C(=O)C[C@@]21C`: the growth is 97.1%.

Regarding `O=C1C=C(Nc2ccc([N+](=O)[O-])cc2)c2ccccc2C1=O`, the growth was 11.7%.

As to `CNC(=O)c1ccccc1CC1(O)c2ccccc2Oc2ccccc21`, the growth was 41.9%.

Consider `O=C(O)C(O)c1ccccc1` (stereo not drawn), for which the growth is 101%.

`CCCCC1(CC)COC(CCC)OC1` (stereo not drawn): the growth was 103%.

Take `CCOC(=O)c1ccc(NC(=S)P(=O)(c2ccccc2)c2ccccc2)cc1`: the growth is 104%.

In the case of `CCCCCCCCCCCCCCCCC1CC(=O)OC1=O` (stereo not drawn), the growth is 103%.

For `COc1cc2c(cc1OC)[C@H](C(=O)O)[C@@H](c1ccc(OC(C)C)c(OC)c1)N(C)C2=O`, the growth is 102%.

With `CC1CC(O)CC(C)(C)C1` (stereo not drawn), the growth is 104%.

With `Nc1ccc(C(=O)c2ccc(N)c(Br)c2)cc1Br`, the growth is 8.91% (active).

In the case of `NC(N)=Nc1cc2ccccc2c2ccccc12`, the growth was 85.9%.

For the compound `C[C@]12CC[C@@H]3c4ccc(OCC(=O)O)cc4CC[C@H]3[C@@H]1CCC2=O`, the growth was 99.9%.

For `CNS(=O)(=O)c1ccc(Cl)c(Cl)c1`, the growth is 96.7%.

Consider `C=CC(O)CCC` (stereo not drawn), for which the growth was 107%.

Turning to `O=P(O)(O)OCC(O)CO` (stereo not drawn), the growth was 102%.

In the case of `O=C(O)CSCSCC(=O)O`, the growth is 103%.

`CCOC(=O)CCCS(C)(=O)=O`: the growth was 102%.

For `Cc1cc(Cc2cc(C)c(N)cc2N)c(N)cc1N`, the growth was 91.9%.

For `COCCOCCCl`, the growth was 92.1%.

Take `COc1cc2nn(-c3ccccc3N)nc2cc1OC`: the growth was 98.4%.

As to `CC1(O)CCCCC1O` (stereo not drawn), the growth is 107%.

`O=C(CCl)Nc1ccc2c(c1)C(=O)c1ccc(NC(=O)CCl)cc1C2=O`: the growth was -88% (active).

Regarding `C=CCNc1nnc(C)s1`, the growth was 107%.

Regarding `COc1cc(/C=N\Nc2ccccc2)ccc1OC(=O)c1ccccc1`, the growth is 74.7%.

Consider `CCC(C#N)(CC)c1ccccc1`, for which the growth was 98.6%.

As for `O=C1C[C@H](c2ccccc2)[C@H](c2ccccc2)C1`, the growth was 104%.

With `Cn1cnc2nc(Cl)nc(Cl)c21`, the growth is 16%.

The subject of another test is UACC-62 melanoma. Described as above. The note with it: 10 µM unless noted.
As for `Cc1cc(C)c(N)c(S(=O)(=O)O)c1`, the growth is 93.1%.

Consider `CC1CCC(C(=O)O)N1` (stereo not drawn), for which the growth was 98.1%.

On to `S=c1sc2ccccc2n1CN1CCCCC1`, for which the growth is 104%.

On to `CCCCC/C=N/Nc1nc(C)cc(=O)[nH]1`, for which the growth is 102%.

`CCOC(=O)C(O)C(O)C(=O)OCC` (stereo not drawn): the growth was 102%.

As to `CC(=O)NCc1cc(C)c(C)cc1C`, the growth is 109%.

In the case of `CCN=c1cc2sc3cc(NCC)c(C)cc3nc-2cc1C`, the growth is 61.3%.

With `COc1cc(-c2ccc(NC(=O)NC3CC3)c(OC)c2)ccc1NC(=O)NC1CC1`, the growth is 70.7%.

Regarding `O=C(NC1CCCCC1)OCc1c(COC(=O)NC2CCCCC2)c(-c2ccc(Cl)c(Cl)c2)n2c1CCC2`, the growth is 9.04% (active).

As for `COC(=O)c1ccccc1Br`, the growth is 94.4%.

With `COS(=O)(=O)c1ccc(Br)cc1`, the growth is 85.5%.

Turning to `COc1cc(C(=O)NC(=S)Nc2ccc3ccccc3c2)cc(OC)c1OC`, the growth was 36.5%.

Take `CC(=O)OCC(=O)[C@@]1(O)CC[C@H]2[C@@H]3CC[C@@H]4C[C@H](O)CC[C@]4(C)[C@H]3C(=O)C[C@@]21C`: the growth is 103%.

In the case of `O=C1C=C(Nc2ccc([N+](=O)[O-])cc2)c2ccccc2C1=O`, the growth was 17.7%.

In the case of `CNC(=O)c1ccccc1CC1(O)c2ccccc2Oc2ccccc21`, the growth is 43.6%.

Consider `O=C(O)C(O)c1ccccc1` (stereo not drawn), for which the growth is 107%.

On to `CCCCC1(CC)COC(CCC)OC1` (stereo not drawn), for which the growth was 96.6%.

Regarding `CCOC(=O)c1ccc(NC(=S)P(=O)(c2ccccc2)c2ccccc2)cc1`, the growth is 99.4%.

On to `CCCCCCCCCCCCCCCCC1CC(=O)OC1=O` (stereo not drawn), for which the growth is 102%.

Take `COc1cc2c(cc1OC)[C@H](C(=O)O)[C@@H](c1ccc(OC(C)C)c(OC)c1)N(C)C2=O`: the growth was 89.6%.

As for `CC1CC(O)CC(C)(C)C1` (stereo not drawn), the growth was 92.4%.

As to `Nc1ccc(C(=O)c2ccc(N)c(Br)c2)cc1Br`, the growth is 28.7%.

Turning to `NC(N)=Nc1cc2ccccc2c2ccccc12`, the growth is 75%.

Turning to `C[C@]12CC[C@@H]3c4ccc(OCC(=O)O)cc4CC[C@H]3[C@@H]1CCC2=O`, the growth was 96.5%.

Take `CNS(=O)(=O)c1ccc(Cl)c(Cl)c1`: the growth was 86.6%.

Regarding `C=CC(O)CCC` (stereo not drawn), the growth was 95.9%.

As to `O=P(O)(O)OCC(O)CO` (stereo not drawn), the growth was 108%.

Consider `O=C(O)CSCSCC(=O)O`, for which the growth was 100%.

On to `CCOC(=O)CCCS(C)(=O)=O`, for which the growth is 93.7%.

Turning to `Cc1cc(Cc2cc(C)c(N)cc2N)c(N)cc1N`, the growth is 95.5%.

`COCCOCCCl`: the growth was 104%.

Turning to `COc1cc2nn(-c3ccccc3N)nc2cc1OC`, the growth is 103%.

Regarding `CC1(O)CCCCC1O` (stereo not drawn), the growth is 96.5%.

Take `O=C(CCl)Nc1ccc2c(c1)C(=O)c1ccc(NC(=O)CCl)cc1C2=O`: the growth is -73.1% (active).

For the compound `C=CCNc1nnc(C)s1`, the growth was 97.1%.

Take `COc1cc(/C=N\Nc2ccccc2)ccc1OC(=O)c1ccccc1`: the growth is 24.4%.

`CCC(C#N)(CC)c1ccccc1`: the growth was 89.5%.

As to `O=C1C[C@H](c2ccccc2)[C@H](c2ccccc2)C1`, the growth is 90.2%.

For the compound `Cn1cnc2nc(Cl)nc(Cl)c21`, the growth is 54.9%.

Values taken from PubChem BioAssay (NCI).
